Sampled rows, rich in hits. Any-hit rate of the full collection: about 11%.
G9a block: qHTS Assay for Inhibitors of Histone Lysine Methyltransferase G9a; AID 504332, 2011; Histone-lysine N-methyltransferase EHMT2 (Homo sapiens), Q96KQ7; Potency, µM (titrated, usually from 102 µM), inactives show at the highest dose activity, negative = inhibition, hits mostly inhibitors; actives 8.8% (n = 350,000); G9a H3K9 monomethylation, AlphaScreen, 2 h; note: potency is the fitted concentration of half-maximal effect; nearly all actives have a fitted effect of over 75% in size
Target sequence (Q96KQ7 913-1193 limits assumed): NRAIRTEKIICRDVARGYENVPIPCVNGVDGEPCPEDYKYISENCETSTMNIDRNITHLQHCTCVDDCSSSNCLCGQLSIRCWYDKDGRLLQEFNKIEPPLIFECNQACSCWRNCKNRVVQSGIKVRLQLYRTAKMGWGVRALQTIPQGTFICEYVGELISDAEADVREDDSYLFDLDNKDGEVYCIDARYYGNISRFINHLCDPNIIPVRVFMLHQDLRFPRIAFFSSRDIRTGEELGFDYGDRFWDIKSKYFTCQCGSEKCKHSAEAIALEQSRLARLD
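G9a (20 nM) was preincubated 15 min with compound, then reacted 2 h at room temperature with 500 nM biotin-H3K9 peptide and 20 µM SAM. Monomethyl-H3K9 detected by AlphaScreen using anti-H3K9me1 antibody.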
Tau fluor counter: Counterscreen qHTS for Inhibitors of Tau Fibril Formation, Fluorescence Polarization; Potency, µM (top dose mostly 57.7 µM), without a hit: at the top dose activity change, negative = decrease; AID 1463, 2008; actives 0.93% (n = 280,000); tau K18 P301L Alexa594 fluorescence, heparin fibrillization; note: potency is the fitted concentration of half-maximal effect; nearly all actives have a fitted effect of over 55% in size
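Human K18 P301L tau (15 uM unlabeled plus 0.24 uM Alexa 594-labeled, final) in 100 mM sodium acetate pH 7 was mixed with compound and 20 uM heparin and incubated 6 hr at 37 C.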
Sfp inh: qHTS Assay for Inhibitors of Bacillus subtilis Sfp phosphopantetheinyl transferase (PPTase); AID 1490, 2009; Biochemical Sfp PPTase activity, qHTS; 4'-phosphopantetheinyl transferase ffp (Bacillus subtilis), Q9F4F7; Potency, µM, inactives show largest response in the series, negative = inhibition, hits mostly inhibitors; actives 3.5% (n = 310,000);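 note: the enzyme is Sfp with the accession as filed and its product quenches rhodamine fluorescence; potency is the fitted concentration of half-maximal effect; 0% = enzyme reaction without inhibitor and -100% = no enzyme wells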
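Buffer: 50 mM Hepes-Na pH 7.6, 10 mM MgCl2, 0.01% Nonidet P-40, 0.01% BSA. Enzyme 15 nM, pre-exposed to compound 15 min; substrates then added and fluorescence change tracked over 30 min.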
Coupling enz: qHTS Assay for Inhibitors of Fructose-1,6-bisphosphate Aldolase from Giardia Lamblia: Coupling assay counterscreen; activity change, negative = inhibition, % at 58.2 µM, hits read low; actives 0.67% (n = 290,000); coupling enzyme system counterscreen, AmpLite Red fluorescence; in the data active = activity change below about -30%
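First, compound is pin-transferred into glyceraldehyde-3-phosphate coupling-enzyme reagent at 57.5 uM final and held 10 min at RT. Next, substrate, coupling system and AmpLite Red are added. After 20 min RT, fluorescence (525/598 nm) is read.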
Tau ThT inhib: qHTS for Inhibitors of Tau Fibril Formation, Thioflavin T Binding. Microtubule-associated protein tau (Homo sapiens), P10636. recombinant tau K18 P301L (four-repeat tau fragment), heparin-induced fibrillization, ThT fluorescence. Potency, µM (top dose mostly 57.4 µM), for inactives: top-dose activity, negative = inhibition, hits mostly inhibitors. actives 2.1% (n = 270,000). AID 1460, 2008; note: potency is the fitted concentration of half-maximal effect; nearly all actives have a fitted effect of over 55% in size
Target sequence (P10636 561-689 P618L limits assumed): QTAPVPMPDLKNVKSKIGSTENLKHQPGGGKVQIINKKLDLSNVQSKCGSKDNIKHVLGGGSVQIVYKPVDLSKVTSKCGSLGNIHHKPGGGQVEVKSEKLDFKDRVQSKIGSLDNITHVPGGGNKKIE
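Aggregation was driven by heparin (20 uM final) acting on recombinant tau […] bearing P301L in 100 mM sodium acetate pH 7; fibrils were detected with Thioflavin T.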
Tau fibril FP: qHTS for Inhibitors of Tau Fibril Formation, Fluorescence Polarization; K18 P301L tau heparin fibrillization, Alexa594 FP, 6 h; Microtubule-associated protein tau (Homo sapiens), P10636; actives 0.39% (n = 280,000); Potency, µM (top dose mostly 57.7 µM), for inactives: at the highest dose activity, negative = inhibition, hits mostly inhibitors; note: potency is the fitted concentration of half-maximal effect; nearly all actives have a fitted effect of over 55% in size
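K18 P301L tau (15 uM unlabeled/0.24 uM Alexa 594-labeled, final) + compound + heparin 20 uM final; 100 mM NaOAc pH 7; 6 hr 37 C; ThT 30 uM final added, 1 hr RT; FP ex 555/em 632 nm.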
The depositor's hits bear a star; [ ] = another dose, or the depositor's remark. Unless noted, calls come from the whole dose curve; as a rule, active = well fitted curve in the direction sought with a large enough effect; inconclusive = small, poorly fitted or top-dose-only effect, or another doubt; inactive = no such curve, though single readings can be large; an effect the other way counts as inactive or inconclusive. Unless noted, % is set by controls: 0 for no effect and ±100 for the full control effect.

For Cc1ccc(NC(=O)C(C)S)cc1 (stereo not drawn) the results were G9a block 19%, Tau fluor counter -28%, Sfp inh 40µM*, Coupling enz -1, Tau ThT inhib inconclusive and Tau fibril FP inconclusive.
`CCCCCCCn1c2c(c(=N)c3c1CCC3)CCCC2` gave G9a block 45µM*, Tau fluor counter 3%, Sfp inh -9%, Coupling enz 0, Tau ThT inhib 3% and Tau fibril FP -1%.
CC(C)Oc1ccc(Cc2cnc(=S)[nH]c2N)cc1 was read as G9a block 50µM*, Tau fluor counter 6%, Sfp inh 4%, Coupling enz 0, Tau ThT inhib 3% and Tau fibril FP -4%.
Screening CN1CCN(C(=S)NC(=O)c2cccc([N+](=O)[O-])c2)CC1 returned G9a block -12%, Sfp inh 32µM* and Coupling enz 1.
COc1ccc(-c2c3c(nc4sc(C(=O)Nc5cc(C)on5)c(N)c24)CCC3)cc1 was read as G9a block 2%[12.7 µM], Tau fluor counter -9%, Sfp inh -10%, Coupling enz 0, Tau ThT inhib inconclusive and Tau fibril FP 4%.
For O=S(=O)(c1ccccc1)N1CCN(C2CCN(Cc3ccccc3)CC2)CC1 the results were G9a block -1%, Tau fluor counter 5%, Sfp inh 8%, Coupling enz 3, Tau ThT inhib -4% and Tau fibril FP 0%.
For Cc1[nH]c2ccccc2c1/C=N/NC(=S)NCc1ccccc1 the results were G9a block 50µM*, Tau fluor counter 13µM*[quencher], Sfp inh 15%, Coupling enz -2, Tau ThT inhib inconclusive and Tau fibril FP -8%.
Screening COc1cc(CN(C)CC2CCCN(CCc3ccccc3F)C2)cc(Cl)c1OC (stereo not drawn) returned Sfp inh -2% and Coupling enz 5.
COc1ccc(/C=N/Nc2cc(C)nc3ccccc23)cc1 was read as Sfp inh 28µM* and Coupling enz -2.
For CCN(CC)CCNC(=O)c1ccc(NC(=O)c2cccc(S(=O)(=O)Nc3ccc(C)cc3)c2)cc1 the results were G9a block inconclusive, Tau fluor counter inconclusive, Sfp inh 40µM*, Coupling enz 0, Tau ThT inhib 1% and Tau fibril FP inconclusive.
COc1ccc(N2CCN(C(c3cccs3)c3nnnn3C3CCCC3)CC2)cc1 (stereo not drawn) was read as G9a block inconclusive, Tau fluor counter -30%, Sfp inh 12%, Coupling enz -3, Tau ThT inhib inconclusive and Tau fibril FP 11%.
Cc1ccc(C(C)C)c(OCCNCc2ccccc2)c1 was read as Sfp inh -19% and Coupling enz 5.
For CCOc1ccc(-c2cc3c(=O)n(Cc4nc(-c5ccc(OC)cc5OC)oc4C)ccn3n2)cc1Cl the results were G9a block -6%[59 µM], Tau fluor counter -25%, Tau ThT inhib -8% and Tau fibril FP -11%.
`COc1cc(C2c3c(n[nH]c3C)C(=O)N2c2ccc(C)cc2)ccc1O` (stereo not drawn) gave G9a block 50µM*, Tau fluor counter -8%, Sfp inh 10%, Coupling enz 4, Tau ThT inhib -5% and Tau fibril FP 3%.
For NC(=O)[C@@H]1CCCCNc2c(I)cc([N+](=O)[O-])cc2C(=O)N[C@@H](CCC(=O)O)C(=O)N[C@@H](CO)C(=O)N1 the results were G9a block 40µM*, Tau fluor counter -16%, Sfp inh 6%, Coupling enz 0, Tau ThT inhib inconclusive and Tau fibril FP -10%.
For O=C(Nc1nnc2n1CCS2)c1ccccc1C(F)(F)F the results were G9a block 3.2µM*, Tau fluor counter 7%, Tau ThT inhib 3% and Tau fibril FP 6%.
For Cc1ccc(NC(=O)Cc2csc(C)n2)c(C)c1 the results were G9a block 10%[59 µM], Tau fluor counter 9%, Tau ThT inhib 3% and Tau fibril FP 8%.
CCN(CCCNC(=O)CCCN1C(=O)COc2ccc(C)cc21)c1cccc(C)c1 was read as G9a block 35µM*, Tau fluor counter inconclusive, Sfp inh -3%, Coupling enz 1, Tau ThT inhib inconclusive and Tau fibril FP 8%.
For Cc1ccc(C)c(NC(=O)N2CC=C(c3c[nH]c4ccccc34)CC2)c1 the results were G9a block inconclusive, Tau fluor counter 25µM*[quencher], Tau ThT inhib inconclusive and Tau fibril FP 7%.
For COc1ccc(Nc2nc(-c3ccc(OC)cc3)cs2)cc1 the results were G9a block -27%, Tau fluor counter inconclusive, Sfp inh -6%, Coupling enz -2, Tau ThT inhib inconclusive and Tau fibril FP 6%.
Cc1ccc(C)c(S(=O)(=O)Nc2ccc3scnc3c2)c1 was read as G9a block 0%[12.7 µM], Tau fluor counter -5%, Sfp inh -5%, Coupling enz -45*, Tau ThT inhib 6% and Tau fibril FP -3%.
Screening CCN(CC)c1ccc(NC(=O)c2ccc3c(c2)OCO3)c(C)c1 returned Sfp inh 8% and Coupling enz 0.
For O=c1c2c(-c3ccccc3)csc2ncn1/N=C/c1c2ccccc2cc2ccccc12 the results were G9a block inconclusive, Tau fluor counter -10%, Sfp inh 9%, Coupling enz -4, Tau ThT inhib -2% and Tau fibril FP -11%.
O=C(O)COCC(=O)Nc1ccc(OCCc2ccccc2)cc1 was read as G9a block -4%, Sfp inh 19% and Coupling enz 8.
`C=CCn1c(O)c(CN2CCOCC2)c(C)c(C#N)c1=O` gave G9a block 50µM*, Tau fluor counter -24%, Sfp inh 7%, Coupling enz -31*, Tau ThT inhib inconclusive and Tau fibril FP inconclusive.
